In ChEMBL document CHEMBL4513216, “Probing the Open Global Health Chemical Diversity Library for Multistage-Active Starting Points for Next-Generation Antimalarials” (ACS Infect Dis, 2020) one finds INHIBITION data, which are given here for 107 compounds.

Molecules are shown by their SMILES. Screen size: about 69,000 compounds; about 8,600 (12%) showed an effect of 50% or more. What follows is part of a selection rich in strong results, with near analogues and random picks from the rest.

This experiment relates to Plasmodium berghei. Description: Screen against P. berghei liver stage (PbLuc), transformed with Luciferase, at 10uM. The experiment is classed as functional, HepG2. As to conditions: tested at 10 uM.
For the compound `COCCNC(=O)[C@H]1CN(Cc2cccs2)C[C@H]2OCC[C@@H]12`, the INHIBITION is 43.9%. The result for `Cc1ccc(S(=O)(=O)N2CC[C@@H]3C[C@H](NC(=O)c4[nH]ncc4Br)[C@@H]32)cc1` reads 35.9%; that for `CCS(=O)(=O)N1C[C@H]2CC[C@](O)(c3ccc(C)cc3)[C@H]2C1`, -2.11%; that for `CSCCC(=O)N1CCCC1c1ccsc1` (configuration not stated), 1.81%. For `CN(C)C(=O)CN1C[C@H]2CC[C@@H](C1)N(Cc1cc(F)ccc1F)C2`, the INHIBITION is listed as 0.139%. The result for `CCNC(=O)c1sccc1N(C)S(=O)(=O)c1ccc(Cl)cc1` reads 26.7%; that for `CNCC(=O)Nc1ccc(-c2cnc(NCCS(C)(=O)=O)nc2)cc1`, 54.5%.

Turning to `CC(C(=O)NCc1ccc2c(c1)OCCO2)n1cncn1` (configuration not stated), the INHIBITION was 46.6%.

With `CN1CCOCC2(CCCN(C(=O)c3ccccc3F)C2)C1` (configuration not stated), the INHIBITION is given as 34.6%.

`O=C(NCc1cc(C2CC2)n(C2CCCC2)n1)C1CC1`: the INHIBITION stood at 44.4%. In the case of `O=C(CN(C1=NCCCC1)c1ccccc1)c1ccccc1`, the INHIBITION is on record as -13.4%. As for `Fc1cccc(CN2CCC(c3noc(-c4ccccn4)n3)CC2)c1F`, the INHIBITION was -6.73%. The result for `CN(C)c1ncccc1N(C)C(=O)Cn1cc(-c2ccccc2)nn1` reads -0.85%; that for `Cc1cc(-n2cncn2)n2ncnc2n1`, 47.1%. The value for `COc1ccc(CC(=O)N2CCCC2Cn2cc(C)cn2)c(OC)c1` (configuration not stated) was 43.2%. The result for `Cc1nccn1CCN(C)C(=O)C1CCN(C(=O)C2CCCC2)CC1` reads 48.9%; that for `O=C(C1CC1)N1CCN2C[C@@H](CO)[C@H](c3ccccc3)[C@H]2C1`, 49.5%. On to `CCc1cnc(N)nc1NC(C)c1cnn(C)c1` (configuration not stated), for which the INHIBITION amounted to 17.8%. For the compound `CCS(=O)(=O)CCNC(=O)C1(c2cccc(Cl)c2)CC1`, the INHIBITION came out at 44.8%. On to `CCc1csc(CNC(=O)C(CC)n2cccn2)n1` (configuration not stated), for which the INHIBITION is reported as 19.8%. The value for `CC1CCCCN1C(=O)CN1CCN(c2ccc3nncn3n2)CC1` (configuration not stated) was 24%; that for `CCc1nsc(N2CCN(CC(=O)NCc3cccnc3)CC2)n1` was 78.1%; that for `Cc1nc(CNCC2CN(C3CC3)CCO2)cs1` (configuration not stated) was 27.4%.

`O=C1CCC2(CCC(NCc3ccsc3)CC2)N1Cc1ccccc1` (configuration not stated): the INHIBITION was 29.7%. Consider `Cc1cnc(N2CCCn3c(nnc3CN(C)C(C)C)C2)nc1`, for which the INHIBITION amounted to -19.2%. The result for `FC(F)(F)c1cc(NCCCn2cccn2)nc(-c2cccnc2)n1` reads 15.1%.

Regarding `CCOCC(=O)N1CCC(Cc2nnc(SC)n2C)CC1`, the INHIBITION is given as 48%. The value for `O=C(COc1cccc(F)c1)N1C[C@@H](O)[C@H](N2CCCC2)C1` was 53.5%. The result for `Cn1ncc(C2CC(=O)NCc3nc4ccccn4c32)c1C1CC1` (configuration not stated) reads 17.6%.

On to `Cn1cc(C2COC3(CCN(C(=O)c4cccn4C)CC3)C2)cn1` (configuration not stated), for which the INHIBITION was 36.9%. The value for `Cc1cncc(C2CCN(Cc3ccncc3)CC2)n1` was 23.3545%. The result for `CC(C)Cc1cc(CNC(=O)c2cccc3c2OCC3)no1` reads 52.6%; that for `CNC(=O)NC(=O)C(NCc1ccccc1)c1ccccc1` (configuration not stated), 24.8%; that for `Cc1cccc(CN2C[C@@H]3OCCN(S(=O)(=O)N(C)C)[C@@H]3C2)n1`, 54.1%. The value for `Cc1ccoc1C(=O)NCc1ccnc(OCC(F)(F)F)c1` was -23.593%. As to `Cc1cc(C)n(C2CCN(c3ncnc4c3CCC4)C2)n1` (configuration not stated), the INHIBITION was 36.1%.

Take `CC(C)NC(=O)N1CCN(Cc2ccccn2)CC2(CC(=O)N(C)C2)C1` (configuration not stated): the INHIBITION was 42.4%. The value for `COCCNC(=O)c1cc(COc2cncc(Cl)c2)on1` was 25.8%. Turning to `O=C(CC1Cn2ncnc2NC1=O)Nc1ccc(F)c(F)c1` (configuration not stated), the INHIBITION is on record as 26.7%. The value for `CCc1nnc(NC(=O)c2ccc(C3CCCN3CC(C)C)s2)s1` (configuration not stated) was 15.9%; that for `Cc1ccc(CNC(=O)CN(CCC(N)=O)c2ccc(F)cc2)cc1` was 16%; that for `Cc1ccc(C2(O)CCN(C(=O)Cn3cc(C)c(=O)[nH]c3=O)CC2)nc1` was 30.9%.

For `OCCCc1nncn1-c1cccc(C(F)(F)F)c1`, the INHIBITION is recorded as 33.4%.

Consider `CNc1nc2c(s1)C(c1c(F)cccc1Cl)CC(=O)N2` (configuration not stated), for which the INHIBITION is 3.95%. The value for `CCS(=O)(=O)NCc1cccnc1N1CCCC(O)C1` (configuration not stated) was 89.1%; that for `O=C(c1ccc(-n2cccn2)nc1)N1CCCC(c2cnccn2)C1` (configuration not stated) was -50.3%; that for `O=C(Cc1ccc(F)cc1)N1CCn2cc(Cn3cncn3)nc2C1` was -13.2%.

Consider `CCn1c(C)nnc1SCCNc1cc(N2CCOCC2)ncn1`, for which the INHIBITION was determined as 14%. The result for `CNC(=O)CS(=O)(=O)Cc1ccc(OC)c(F)c1` reads 52.2%.

With `CCCn1ncc(-c2ccnc(NC3CC(C)(C)NC(C)(C)C3)n2)c1C`, the INHIBITION is 80.1%. The result for `CCN(Cc1nc(COC)no1)C(=O)CCNC(=O)c1ccccc1F` reads 58.1%; that for `O=C(Nc1ccccc1N1CCOC1=O)N1CCc2sccc2C1`, 18.4%; that for `c1coc(CN2C[C@@H]3CN(Cc4ccoc4)CCO[C@@H]3C2)c1`, 24.6%. The value for `COC(=O)c1ccn(CC(=O)Nc2nn(CC3CC3)c3ccccc23)n1` was 32.3%; that for `Cc1ccc(NC2CCN(C(=O)c3ccco3)CC2)nn1` was -17%. The value for `Cc1ccsc1C(=O)N1CCc2ncc(CN3CCCC3)n2CC1` was 8.6%. Consider `CCc1c(C(=O)N2CCOC(C)(C)C2)cnn1-c1ccccn1`, for which the INHIBITION is listed as 4.95%. The value for `O=C(NCC(F)(F)F)c1ccc(-c2ccco2)[nH]c1=O` was 14.4%; that for `O=C1OCCN1c1cccc(CNS(=O)(=O)Cc2ccc(F)cc2)c1` was 18.9%.

Turning to `CC(Cn1cc(Br)cn1)C(=O)Nc1ccc(Br)cn1` (configuration not stated), the INHIBITION came out at 81%. Turning to `c1cncc(C2COC3(CCN(CC4CCOCC4)CC3)C2)c1` (configuration not stated), the INHIBITION came to 23.3%. The value for `CC(C)(C)c1nc(CN2CCc3onc(-c4cccc(F)c4)c3C2)no1` was 67.7%; that for `Cc1cnc2n(c1=O)C(CC(=O)NCc1ccccc1Cl)CS2` (configuration not stated) was 6.67%; that for `Cc1ccccc1N1CCCN(C(=O)CN2C(=O)OC[C@@H]2C(C)C)CC1` was 23%.

Regarding `Cc1occc1C(=O)N1CCC(C(O)c2ccc(F)cc2)CC1` (configuration not stated), the INHIBITION was -85.6%. The result for `CCN(CC)C(=O)C1CCC(=O)N(CCc2cccc(F)c2)C1` (configuration not stated) reads 12.3%.

As for `c1cc2c(cc1CSCc1noc(C3CC3)n1)OCCO2`, the INHIBITION stood at 74.3%. For `COc1ccnc(N2CCN(C(=O)CN3CCOCC3)CC2)n1`, the INHIBITION is recorded as 31.9%. The value for `CS(=O)(=O)N1CCC2(CC1)CC(CC(=O)NCC1CC1)c1ccccc12` (configuration not stated) was 3.69%; that for `CCOCC(=O)N1CCc2c(CN(C)C)nn(C(C)C)c2C1` was 23.1%; that for `CNC(=O)c1ccc(C(=O)N2CCCC2c2cnn(C)c2)cn1` (configuration not stated) was 59.4%. The value for `Cn1cc(CN2CCCC23CCN(C(=O)c2ccncc2)CC3)cn1` was 36.4%; that for `O=C(COc1coc(CN2CCOCC2)cc1=O)Nc1ccccc1F` was -0.532%. The result for `Cc1ccc(CNc2nc(O)cc(C3CC(=O)N(C)C3)n2)cc1` (configuration not stated) reads -16.5%; that for `Cc1ccc(N2CCO[C@H]3CN(C(=O)c4cccc(C)n4)C[C@H]32)nn1`, 53%; that for `CC(C(=O)NCC(C)(C)c1ccc2c(c1)OCO2)n1ccnc1` (configuration not stated), 29.8%.

With `Fc1ccc(-c2nc(CNC3CCc4ncnn4C3)cs2)cc1` (configuration not stated), the INHIBITION is given as 48.8%. The value for `CC(C)(C)CN1CCCC12CCN(S(=O)(=O)c1ccccc1)C2` (configuration not stated) was 78.8%. The result for `Fc1cccc(N2CCOC3(CCCN(c4cnccn4)C3)C2)c1` (configuration not stated) reads 41%; that for `CN1CC(=O)N(c2cnn(C)c2)CC12CCN(C(=O)c1ccsc1)C2` (configuration not stated), 51.7%. The result for `COC(=O)CCCNC(=O)N1CCc2c(F)ccc(F)c2C1` reads 28.7%; that for `NC1CC(C(F)(F)F)=NC=C1c1ccccc1` (configuration not stated), 4.08%.

As to `CC(=O)N1CCCN(C(C(=O)O)c2ccc(C)cc2C)CC1` (configuration not stated), the INHIBITION is listed as 41.3%. The result for `CN1CCN(C(=O)c2cc(C#N)cn2C)c2ccccc2C1` reads -59.5%.

Regarding `CCc1noc(C(C)N2CCC(N3CCCCC3)CC2)n1` (configuration not stated), the INHIBITION is 44.1%. The result for `O=C(O)c1c(NC2CCC2)ncc2c1CCN(C1CCOC1)C2` (configuration not stated) reads 11.3%; that for `O=C(NCC1CC1)C1=NOC2(CCN(Cc3ccc4c(c3)OCO4)C2)C1` (configuration not stated), 6.38%. The result for `Cc1ccc(-c2cc(C(F)(F)F)nc(N3CCOCC3)n2)s1` reads 29.8%; that for `O=c1cc(CN2CCCC2)nc2n1CCCN(Cc1ccco1)C2`, 0.804%. The result for `CN(C)C(=O)Cn1c2c(ccc1=O)CCN(Cc1cnn(C)c1)CC2` reads 52.4%; that for `Cc1cc(C2CCCN2C(=O)NCc2cccnc2OC(C)C)on1` (configuration not stated), 29%.

With `COc1cc(N2C[C@@H]3COC[C@]3(COc3ncccc3F)C2)ncn1`, the INHIBITION is on record as 73%. The value for `CCN1CCN(C(=O)c2ccc3c(c2)OCC(=O)N3)[C@H]2CS(=O)(=O)C[C@H]21` was 58.2%; that for `COCCC(=O)NC1CCN(CC2(c3cccc(F)c3)CCCC2)CC1` was 12.3%. The result for `O=C(CCCNc1ncccn1)Nc1ccc(Cn2cncn2)cc1` reads 45.9%. In the case of `CS(=O)(=O)N1CCCC1c1cccc(Nc2nccs2)n1` (configuration not stated), the INHIBITION was -17.7%. The value for `CSCC(=O)N1CCCC(CO)(CC2CC2)C1` (configuration not stated) was 41.2%; that for `CCCn1nc(C)c(CN(CCN(C)C)Cc2ccccn2)c1C` was 13.7%. On to `CCN1CC2(CC1=O)CN(Cc1cccs1)CCN(C(=O)C(C)C)C2` (configuration not stated), for which the INHIBITION came out at -9.76%. The value for `Cc1nc(CN2CCOCC3(CCN(c4cccnc4)CC3)C2)cs1` was 14.4%. The value for `CN(C)CCOCC1CN(Cc2ccsc2)Cc2ccnn2C1` (configuration not stated) was 11.4%. For the compound `CC1(C)CC(n2cc3nc(N4CCCC4)[nH]cc-3c2=O)CC(C)(C)N1`, the INHIBITION was found to be 64.8%. The value for `Cc1ccc(-c2cc(C)nc(C3CCCN3S(C)(=O)=O)n2)cc1` (configuration not stated) was -70.8%; that for `O=C(c1c[nH]c(=O)[nH]c1=O)N1CCCC(c2cnccn2)C1` (configuration not stated) was 53%; that for `COc1c(C2CCCN2Cc2nc(-c3ccco3)no2)c(C)nn1C` (configuration not stated) was -21.8%. The value for `CN(C)CCOCc1nnc2n1CCN(Cc1ccco1)C2` was -13.7%; that for `COc1ccc(CNCCc2cc(F)cc3c2OCOC3)c(OC)c1` was 30%.
